Inconclusive results are not listed. Active and inactive are the calls of the source. The call rests on the fitted dose curve; in most records, active means well fitted curve in the direction sought with a large enough effect; inconclusive means small, poorly fitted or top-dose-only effect, or another doubt; inactive means no such curve, though single readings can be large; an effect the other way counts as inactive or inconclusive.
What was measured:
[1] = target: Glutathione peroxidase 1 (Homo sapiens) (UniProt P07203); test: Primary qHTS Assay for Inhibitors of Recombinant Selenoprotein Glutathione Peroxidase 1 (GPX1) (AID 1845191); further: nearly all actives have a fitted effect of over 65% in size; on activity, negative = inhibition: on the % scale 0 is the no-effect control and ±100 the full control effect
Glutathione peroxidase 1 (Homo sapiens), sequence (P07203 whole entry, looked up): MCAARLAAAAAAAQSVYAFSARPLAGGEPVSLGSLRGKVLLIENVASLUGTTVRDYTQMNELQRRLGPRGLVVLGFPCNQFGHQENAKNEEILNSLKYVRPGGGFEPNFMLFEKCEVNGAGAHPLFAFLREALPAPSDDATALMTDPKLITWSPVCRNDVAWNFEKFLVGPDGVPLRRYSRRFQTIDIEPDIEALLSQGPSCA
How it was run: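 GR-coupled readout: NADPH consumption tracked by fluorescence, ex 340/em 450 nm, at t=0 and after 15 min at RT. Final mix 10 nM GPX1, 1 mM GSH, 0.5 mM CHP, 0.5 mM NADPH, 100 nM GR, 0.01% BSA, following 30 min enzyme–compound preincubation.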

[2] = target: Phospholipid hydroperoxide glutathione peroxidase GPX4 (Homo sapiens) (UniProt P36969); test: Primary qHTS Assay for Inhibitors of Recombinant Selenoprotein Glutathione Peroxidase 4 (GPX4) (AID 1845192); further: nearly all actives have a fitted effect of over 65% in size; on activity change, negative = inhibition: series mostly up to about 50 µM; on the % scale 0 is the no-effect control and ±100 the full control effect
Phospholipid hydroperoxide glutathione peroxidase GPX4 (Homo sapiens), sequence (P36969 whole entry, looked up): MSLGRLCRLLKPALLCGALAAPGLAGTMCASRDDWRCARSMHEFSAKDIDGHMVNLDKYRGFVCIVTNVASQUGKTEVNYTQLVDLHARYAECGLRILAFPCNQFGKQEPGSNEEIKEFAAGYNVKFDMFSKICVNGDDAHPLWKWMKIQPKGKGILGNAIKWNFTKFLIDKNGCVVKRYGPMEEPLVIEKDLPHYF
How it was run: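 Steps: GPX4 plus compound, 30 min RT; add GR/GSH/NADPH master mix; start with cumene hydroperoxide; read 340/450 nm fluorescence at 0 and 15 min. Finals were 200 nM GPX4, 1 mM GSH, 0.5 mM CHP, 0.5 mM NADPH, 100 nM GR.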

[3] = target: Luciferin 4-monooxygenase (Photinus pyralis) (UniProt P08659); test: Primary firefly luciferase (FLuc) qHTS assay for identification of artifact compounds. (AID 1845220); further: nearly all actives have a fitted effect of over 60% in size;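 on activity change, negative = inhibition: series mostly up to about 54 µM; plate controls were DMSO vehicle for no effect and no enzyme for full effect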
How it was run: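 D-luciferin and ATP (10 uM each, final) in Tris acetate buffer pH 7.6 were incubated with compounds for 15 min at room temperature. The reaction was started with 10 nM Photinus pyralis luciferase and luminescence read after 5 min. Percent inhibition was fitted to a 4-parameter Hill equation.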

[4] = test system: Nanoluciferase (engineered Oplophorus gracilirostris luciferase); test: Primary Nanoluciferase (NLuc) qHTS assay for identification of artifact compounds. (AID 1845222);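 further: series mostly up to about 54 µM; 0% = DMSO and -100% = no enzyme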
How it was run: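 Diluted conditioned medium from NLuc-expressing S16 cells treated with compounds for 15 min at room temperature, then Nano-Glo substrate added; luminescence read after 5 min. Percent inhibition versus no-enzyme and DMSO controls fitted to 4-parameter Hill equation.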

[5] = Primary redox qHTS assay for identification of artifact compounds. (AID 1845223);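 further: 0% = DMSO and 100% = reference compound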
How it was run: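 Redox-cycling detection via DTT (250 uM final) oxidation coupled to Amplex Red (25 uM)/HRP (250 mU/mL) in HBSS. 15 min preincubation plus 30 min after DTT, room temperature. Ex/Em 525/598 nm; 4-parameter Hill fit against DMSO and 10 uM DA3003.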

[6] = Primary fluorescence-based thiol-reactive (MSTI) qHTS assay for identification of artifact compounds. (AID 1845221); further: nearly all actives have a fitted effect of over 65% in size; further: potency means the concentration at half of the fitted maximal effect;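 on activity change, negative = thiol reactive: series mostly up to about 54 µM; thiol-reactive compounds lower the probe fluorescence signal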
How it was run: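 Thiol-reactive compounds detected by quenching of 4 uM MSTI fluorescence (525/598 nm) after 1 h room-temperature dark incubation in PBS pH 7.4, 2% DMSO. qHTS titration; percent inhibition Hill-fitted against Acetyl-MSTI/MSTI controls.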

O=C(O)C[C@H]1CCC(=O)[C@@H]1C/C=C\CCO
inactive: Potency [1] | Potency [2] | Potency [3] | Potency [4] | Potency [5]

Cc1c(Cc2ccc3ccccc3n2)c2cc(F)ccc2n1CC(=O)O
inactive: Potency [1] | Potency [2] | Potency [3] | Potency [4] | Potency [5]

CC(=O)NC1CC(=O)C23C(=O)NC(Cc4c[nH]c5ccccc45)C2C(C)=C(C)C(O)C3/C=C/CC(C)/C=C(/C)C(O)C1O (stereo not given)
inactive: Potency [1] | Potency [2] | Potency [6] | Potency [4]

CC(C)c1cc2c(c(O)c1O)[C@@]13CCCC(C)(C)C1[C@@H](O)[C@@H]2OC3=O (stereo not given in full)
active: Potency [6] 0.927 µM
inactive: Potency [1] | Potency [2]

C/C=C(\C)C(=O)OCC1OC(OC2OC(CO)C(O)C(O)C2O)C(O)C(O)C1O (stereo not given)
inactive: Potency [1] | Potency [2] | Potency [3] | Potency [4] | Potency [5]

CC(C)c1ccc2c(c1)CCC1[C@](C)(C(=O)O)CCC[C@]21C (stereo not given in full)
inactive: Potency [1] | Potency [2] | Potency [6] | Potency [4] | Potency [5]

COc1c(-c2ccc(O)cc2)cc(OC)c2c1oc1cc(O)c(OC3OC(CO)C(O)C3O)cc12 (stereo not given)
inactive: Potency [1] | Potency [2] | Potency [4]
active: Potency [6] 4.62 µM

CC(=O)OC1C(O)/C(C)=C\C2C(OC(=O)c3ccccc3)C(C)CC2(OC(C)=O)C(OC(C)=O)C(C)/C=C/C(C)(C)C1OC(C)=O (stereo not given)
inactive: Potency [1] | Potency [2] | Potency [6] | Potency [4] | Potency [5]

COc1ccc(/C=C/C(=O)O[C@@H]2[C@@H](O[C@@H]3O[C@H](CO)[C@@H](O)[C@H](O)[C@H]3O)[C@@H](O)[C@H](O[C@H]3C4C=CO[C@@H](O[C@@H]5O[C@H](CO)[C@@H](O)[C@H](O)[C@H]5O)C4[C@@]4(CO)O[C@@H]34)O[C@H]2C)cc1 (stereo not given in full)
inactive: Potency [1] | Potency [2] | activity change, negative = inhibition [3] -3.03% [at 11.6 µM] | activity, negative = inhibition [4] 1.1% [at 11.6 µM] | redox activity (% of DA3003) [5] 9.47% [at 11.5 µM]

CC(=O)OC[C@@]12C(=O)C[C@@H](C)[C@]3(C[C@@H](c4ccoc4)OC3=O)[C@H]1CC[C@H](OC(C)=O)[C@]21CO1
inactive: Potency [1] | Potency [2] | Potency [3] | Potency [4] | Potency [5]

Cc1ccc(-n2nc(C(C)(C)C)cc2NC(=O)Nc2cc(COc3cccnc3)[nH]n2)cc1
inactive: Potency [1] | Potency [2] | Potency [6] | Potency [4] | Potency [5]

Cc1cccc(-c2nn3c(c2-c2ccnc4ccc(C(N)=O)cc24)CCC3)n1
inactive: Potency [1] | Potency [2] | Potency [6] | Potency [4] | Potency [5]

CC1=C2CC(O)(C(C)(C)O)C(O[C@@H]3O[C@H](CO)[C@@H](O)[C@H](O)[C@H]3O)CC(C)C2CC1=O (stereo not given in full)
active: Potency [6] 3.67 µM
inactive: Potency [1] | Potency [2] | Potency [4] | Potency [5]

CC1(C)OC(=O)CC(O)C2(C)C1CC(=O)C1(C)C2C(O)CC2(C)C(c3ccoc3)OC(=O)C3OC321 (stereo not given)
inactive: Potency [1] | Potency [3] | Potency [6] | Potency [4]

CC(=O)NC(Cc1c[nH]c2ccccc(=O)c12)C(=O)O (stereo not given)
inactive: Potency [1] | Potency [3] | Potency [4]
active: Potency [6] 5.32 µM

CCC(C)C(C(=O)O)N1Cc2c(OCC=C(C)C)c(C)c(OC)c(C(=O)O)c2C1=O (stereo not given)
inactive: Potency [1] | Potency [2] | Potency [6] | Potency [4] | Potency [5]

CC1OC(OC2C(OC3C(O[C@H]4CC[C@@]5(C)C(CC[C@]6(C)C5C(=O)CC5=C7CC(C)(C)CC(O)[C@]7(C)CC[C@]56C)C4(C)C)OC(C(=O)O)C(O)C3O)OCC(O)C2O)C(O)C(O)C1O (stereo not given in full)
inactive: Potency [1] | Potency [2] | activity, negative = inhibition [4] -10.9% [at 11.6 µM]

Cc1nc2ccccc2c(-c2ccc3c4c(ccnc24)CCO3)c1[C@H](OC(C)(C)C)C(=O)O
inactive: Potency [1] | Potency [3] | Potency [6] | Potency [4]

COc1c2ccoc2nc2c(OC)c(O[C@@H]3O[C@@H](C)[C@H](O)[C@@H](O[C@@H]4O[C@H](CO)[C@@H](O)[C@H](O)[C@H]4O)[C@H]3OC(C)=O)ccc12
inactive: Potency [1] | Potency [3] | Potency [6] | Potency [4]

Cc1c(O)cc2c(c1O)COC1(O)CCCOC21 (stereo not given)
inactive: Potency [1] | Potency [2] | Potency [4] | Potency [5]

O=C(N[C@H](Cc1ccccc1)C(=O)O)c1sc2cc(F)ccc2c1Cl
inactive: Potency [1] | Potency [2] | Potency [6] | Potency [5]

CC[C@H](NC(=O)c1c(O)c(-c2ccccc2)nc2ccccc12)c1ccccc1
active: Potency [6] 2.67 µM
inactive: Potency [1] | Potency [2] | Potency [4] | Potency [5]

CC1=CC(=O)CC(C)(C)C1CCC(C)O[C@@H]1O[C@H](CO)[C@@H](O)[C@H](O)[C@H]1O (stereo not given in full)
inactive: Potency [1] | Potency [2] | Potency [4] | Potency [5]
active: Potency [6] 9.27 µM

CCOC(=O)c1ccc(NC2CCCCC2)c(N)c1
inactive: Potency [1] | Potency [2] | Potency [4] | Potency [5]

CC1(C)CC[C@]2(C(=O)O)CC[C@]3(C)C(=CCC4[C@@]5(C)CC[C@H](O[C@@H]6O[C@H](C(=O)O)[C@@H](O)[C@H](O[C@@H]7O[C@H](CO)[C@H](O)[C@H](O)[C@H]7O)[C@H]6O[C@@H]6O[C@H](CO)[C@@H](O)[C@H](O)[C@H]6O)C(C)(C)C5CC[C@]43C)[C@@H]2C1 (stereo not given in full)
inactive: Potency [1] | activity change, negative = inhibition [3] -14.9% [at 6.45 µM] | activity change, negative = thiol reactive [6] 227% [at 6.41 µM] | activity, negative = inhibition [4] -1.21% [at 6.45 µM]

COC(=O)[C@]1(C)CCC[C@@]2(C)C(=O)CC[C@H]3C(=O)C=C(CC[C@@H]21)C3O (stereo not given in full)
inactive: Potency [1] | Potency [2] | Potency [4] | Potency [5]

Source: PubChem BioAssay (NCATS)
